# USP10 block: human USP10 deubiquitinase inhibition | Q14694 | purified USP10, Ub-rhodamine fluorescence, 60 min | inhibition, % at 20 µM | hit rate 1.1% among 47,000 | AID 1645856
# USP8 inh: inhibitors of human USP8 deubiquitinase. AID 1645853. hit rate 4.2% among 47,000. inhibition, % at 20 µM. purified USP8, Ub-rhodamine cleavage fluorescence, 30 min. P40818
# USP30 block: inhibitors of human USP30 deubiquitinase. Q70CQ3. purified USP30, Ub-rhodamine cleavage fluorescence. inhibition, % at 25 µM. hit rate 5.3% among 47,000. AID 1645860
# Target sequence (Q70CQ3 whole entry, looked up): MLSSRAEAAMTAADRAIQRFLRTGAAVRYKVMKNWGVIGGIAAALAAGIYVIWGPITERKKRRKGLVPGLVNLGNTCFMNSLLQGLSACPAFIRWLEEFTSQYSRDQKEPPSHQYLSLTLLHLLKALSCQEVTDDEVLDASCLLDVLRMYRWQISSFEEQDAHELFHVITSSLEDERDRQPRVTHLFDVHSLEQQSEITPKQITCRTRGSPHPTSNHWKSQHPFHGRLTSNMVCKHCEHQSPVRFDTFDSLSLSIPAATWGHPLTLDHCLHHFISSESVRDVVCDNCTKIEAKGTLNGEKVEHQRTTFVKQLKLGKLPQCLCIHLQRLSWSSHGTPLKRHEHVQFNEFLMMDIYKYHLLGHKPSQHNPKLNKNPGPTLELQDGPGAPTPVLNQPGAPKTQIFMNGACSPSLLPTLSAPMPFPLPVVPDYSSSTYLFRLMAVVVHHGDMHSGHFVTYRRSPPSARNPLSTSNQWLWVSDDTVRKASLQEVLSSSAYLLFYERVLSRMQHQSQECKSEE
# USP28 block: human USP28 deubiquitinase inhibition | Q96RU2 | purified USP28, Ub-rhodamine cleavage fluorescence, 30 min | inhibition, % at 25 µM | hit rate 3% among 47,000 | AID 1645857
# USP17 block: human USP17-like deubiquitinase inhibition; purified USP17, Ub-rhodamine cleavage fluorescence, 3 h; inhibition, % at 50 µM; hit rate 6.5% among 47,000; AID 1645855
# Numbers without * were called inactive; i = inactive; x = no result given. Most compounds without a hit are left out; they make up all but 14% or so of the library. No stated cut-off is given here; in the data, active means inhibition above about 30%; inactive means the rest.
SMILES,USP10 block,USP8 inh,USP30 block,USP28 block,USP17 block
CCc1nnc(NC(=O)CCc2nc(-c3ccc(C)n(CC)c3=O)no2)s1,-1,-9,-26,-7,-3
Cc1ccc(Cl)cc1NC(=O)COC(=O)c1ccc2ccccc2n1,-7,-10,i,-135,-203
Cn1cc(S(=O)(=O)N2CCCCCC2)cc1C(=O)Nc1cccc(F)c1,2,2,10,6,16
O=S(=O)(Nc1ccc2[nH]ncc2c1)c1ccc2c(c1)CCC2,2,11,-6,1,7
COc1cccc(C(=O)Nc2cc(N3CCCS3(=O)=O)ccc2OC)c1,-2,-21,-17,-4,-9
COc1ccc(C(c2c[nH]c3ccccc23)c2c[nH]c3ccccc23)cc1O,-7,38*,-53,7,16
COc1cccc(NC(=O)c2ccc3noc(-c4ccc(Cl)cc4)c3c2)c1,14,3,0,0,58*
COc1cc(=O)c(C(=O)Nc2ccc(C#N)cc2)nn1-c1cccc(F)c1,9,62*,0,43*,64*
Cc1ccc(C)c(CNC(=O)c2ccc(-c3cncnc3)nc2)c1,-2,-20,-36,-15,-12
Cc1ccc(-c2nn3c(N4CCCC4)cc(C)nc3c2C)cc1,-2,-2,-3,-5,22
O=C(Cn1cnc2ccccc2c1=O)NC1CCCC1,-2,-5,-8,-3,-1
CCN(CC)C(=O)c1sc(NC(=O)c2cc(-c3ccccc3Cl)nc3ccccc23)c(C(N)=O)c1C,44*,47*,5,4,13
O=C(CN1CCOCC1)Nc1nc(-c2ccc3c(c2)CCN3C(=O)c2ccccc2F)cs1,-2,15,11,8,30*
Cc1cc(C2CN(C(=O)CN3CCCCCC3=O)CCO2)nc(C)n1 (centres undefined),2,-45,0,-5,-11
Cc1cc2nc(N3CCCCC3C)c3ccccc3n2n1 (centres undefined),0,-95,-8,-5,-29
O=C(Cn1c(=O)n(Cc2ccc3c(c2)OCO3)c(=O)c2ncccc21)NCc1ccco1,-3,13,-11,18,49*
Cc1ccc(C(=O)Nc2c(C(=O)N3CCN(c4cccc(C)c4)CC3)[nH]c3ccccc23)cc1,0,-11,-352,-46,-80
COc1cccc(CNC(=O)C2CCCN(c3nnc(N4CCCC4=O)s3)C2)c1OC (centres undefined),0,-25,9,-16,-7
COc1cc(OC)cc(C(=O)N2CCC(N3CCC(C)CC3)CC2)c1,1,-4,-7,-2,1
O=C(CCc1c[nH]c2ccccc12)Nc1ccc(Br)cc1F,5,18,17,42*,14
CCCCN(c1ccccc1)S(=O)(=O)c1ccc(N2CCCCS2(=O)=O)cc1,2,-1,18,11,12
Cc1ccc(-n2c(=O)n(CC(=O)N3CCCCC3)c3cccnc32)cc1,-9,-8,-32,-15,-15
Cc1ccc(S(=O)(=O)N2CCN(C(=O)CN3c4ccccc4CC3C)CC2)c(C)c1 (centres undefined),-12,37*,-129,-15,-7
O=C(Cn1cc(-c2nc(C3CC3)no2)ccc1=O)Nc1ccccc1F,5,7,8,2,13
O=C(Nc1cc(C(F)(F)F)cc(C(F)(F)F)c1)C12CC3CC(CC(C3)C1)C2,0,25,22,20,14
SMILES,USP10 block,USP8 inh,USP30 block,USP28 block,USP17 block
CC(C)C(NS(=O)(=O)c1ccccc1)C(=O)OCC(=O)Nc1ccc2c(c1)OCO2 (centres undefined),0,2,1,8,-14
CC(C)N1CN=C2NC(c3ccc(N(C)C)cc3)n3c(nc4ccccc43)N2C1 (centres undefined),1,1,20,-3,1
O=C(COc1ccccc1-c1noc(-c2ccc([N+](=O)[O-])cc2)n1)Nc1ccccc1,0,5,-5,-2,-1
COc1ccc2c(c1)c1ncn(CCN3CCCC3)c(=O)c1n2C,-4,-1,-28,-15,-20
COc1ccc(NC(=O)CC(=O)c2ccc([N+](=O)[O-])cc2)cc1S(=O)(=O)Nc1ccc(Br)cc1,53*,72*,60*,42*,34*
CCOc1cccc(-c2cc(C(=O)Nc3ccc4c(c3)OCO4)c3ccccc3n2)c1,-7,36*,-302,-96,-60
Cc1ccc(-c2ncc(NC(=O)COc3cccc(C)c3)cn2)cc1,-5,30*,-69,-30,-12
O=C1CC2c3ccccc3CCN2C(=O)N1c1ccc(Cl)cc1 (centres undefined),1,-10,0,-7,7
CN1C(=O)[C@@H]2CN(S(=O)(=O)c3cccc(C#N)c3)CCN2C(=O)[C@@H]1Cc1ccccc1,1,16,19,5,9
COc1ccc(-c2csc3ncnc(NCCCN4CCOCC4)c23)cc1,-2,-10,0,-2,-4
CN(Cc1ccccc1)S(=O)(=O)c1ccc(N2CCCCS2(=O)=O)cc1,1,4,x,x,37*
CCN1C(=O)c2cccnc2Sc2cc(NC(=O)C3CCC3)ccc21,-6,-14,-66,-26,-18
O=C(NCc1ccco1)c1c2c(nc3ccccc13)-c1ccccc1CC2,0,55*,-32,-2,2
CCOc1ccc(CCNC(=O)COCc2cc(-c3ccc(F)cc3)on2)cc1,0,-3,2,-1,6
Cc1c(C(=O)N(C)c2nc3c(s2)CCc2occc2-3)oc2ccccc12,9,48*,66*,40*,79*
O=c1[nH][nH]c(=O)c2n[nH]nc12,-4,92*,-35,21,14
CCOc1cccc(-c2noc(-c3nn(-c4cccc(C)c4)ccc3=O)n2)c1,9,88*,-3,-7,1
O=C(NCc1cccc(Cl)c1)c1ccc(-c2nnc(-c3ccccc3)o2)cc1,26,93*,22,3,50*
COc1ccccc1NC(=O)Nc1ccc2sc(NC(=O)C3CCCCC3)nc2c1,12,10,31*,16,-3
NS(=O)(=O)c1ccc(C(=O)Nc2cccc(-c3ccc4nncn4n3)c2)cc1,2,34*,0,3,9
CSc1cccc(NC(=O)C2C3C=CC4(O3)C2C(=O)N(CCc2ccccc2)C4C(=O)NC2CCCCC2)c1 (centres undefined),39*,57*,-1,0,10
COc1cccc(CCNC(=O)c2ccc(N3C(=O)C(C)CS3(=O)=O)cc2)c1 (centres undefined),0,1,-17,6,0
CCCCCCCCCc1cc(OC(=O)c2c(CCCCCCCCC)cc(O)cc2O[C@@H]2O[C@H](CO)[C@@H](O)[C@H](O)[C@H]2O)cc(O)c1C(=O)O,97*,95*,104*,101*,100*
COc1c(O)cc(CC(=O)O)c(C(C)=O)c1O,14,21,34*,79*,81*
COc1ccc(N2CCN(C(=O)c3nnn(-c4ccc(OC)cc4)n3)CC2)cc1,6,0,36*,17,11
